Among the data in PMC7862700, “An all-to-all approach to the identification of sequence-specific readers for epigenetic DNA modifications on cytosine” are binding signal values, retold here.

Holding throughout (test): DAPPL (digital affinity profiling via proximity ligation, sequencing); 10 mM Tris-HCl pH 7.5, 50 mM NaCl, 1 mM DTT, 4% glycerol, room temperature, 30 min; GST-TFs on glutathione beads, 16-mer random dsDNA library, 0.1% formaldehyde crosslink after washing; high values mean tight binding
For one assay, the target named is T1, FLI1 (Homo sapiens, UniProt Q01543 1-452).
T1 sequence: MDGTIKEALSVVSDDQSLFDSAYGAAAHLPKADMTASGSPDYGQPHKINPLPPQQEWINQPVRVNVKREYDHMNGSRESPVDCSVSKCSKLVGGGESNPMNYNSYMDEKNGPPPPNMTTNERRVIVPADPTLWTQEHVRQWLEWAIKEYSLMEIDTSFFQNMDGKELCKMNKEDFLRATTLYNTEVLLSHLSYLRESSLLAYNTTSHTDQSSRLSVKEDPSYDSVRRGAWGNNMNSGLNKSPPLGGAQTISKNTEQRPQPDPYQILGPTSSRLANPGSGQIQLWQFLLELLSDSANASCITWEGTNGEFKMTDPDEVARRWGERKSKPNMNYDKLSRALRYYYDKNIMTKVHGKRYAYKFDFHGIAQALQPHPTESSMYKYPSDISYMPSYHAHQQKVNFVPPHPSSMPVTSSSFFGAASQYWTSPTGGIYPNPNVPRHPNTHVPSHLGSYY
The conditions noted are these: protein: recombinant; tags: N-terminal GST; dsDNA, one strand shown. The method, boiled down: (§1)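 In yeast, human transcription factors were expressed with a GST fusion, then pulled down on glutathione beads and given DNA barcodes. Pooled with a tag-only sample, they were exposed to 200 nmole of a 16-mer random double-stranded DNA library (Tris/NaCl/DTT/glycerol buffer, room temperature, 30 min), washed, crosslinked with 0.1% formaldehyde, proximity-ligated using BsaI/T4 ligase for 1 h at 37 °C, PCR-amplified and read on an Illumina NextSeq500. Each hexamer's frequency of reads for a factor, divided by the matching frequency for the tag-only sample, gives the binding signal.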

Another assay concerns the target T2, ELK1 (Homo sapiens, UniProt P19419 1-428).
T2 sequence: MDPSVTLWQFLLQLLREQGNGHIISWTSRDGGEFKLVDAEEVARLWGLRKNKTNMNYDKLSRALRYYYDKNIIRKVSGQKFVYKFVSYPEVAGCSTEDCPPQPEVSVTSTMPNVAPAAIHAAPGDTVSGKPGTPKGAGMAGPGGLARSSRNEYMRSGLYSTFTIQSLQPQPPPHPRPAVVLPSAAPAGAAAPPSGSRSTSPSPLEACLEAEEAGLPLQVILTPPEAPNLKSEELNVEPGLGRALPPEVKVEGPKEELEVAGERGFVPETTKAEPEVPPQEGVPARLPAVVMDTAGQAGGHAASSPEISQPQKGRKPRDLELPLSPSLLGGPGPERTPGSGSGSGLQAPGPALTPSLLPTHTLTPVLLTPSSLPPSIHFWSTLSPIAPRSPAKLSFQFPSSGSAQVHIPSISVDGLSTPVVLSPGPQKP
The note with it: protein: recombinant; tags: N-terminal GST; dsDNA, one strand shown. The method, boiled down:
as §1

The target in another assay is T3, GABPA (Homo sapiens, UniProt Q06546 1-454).
T3 sequence: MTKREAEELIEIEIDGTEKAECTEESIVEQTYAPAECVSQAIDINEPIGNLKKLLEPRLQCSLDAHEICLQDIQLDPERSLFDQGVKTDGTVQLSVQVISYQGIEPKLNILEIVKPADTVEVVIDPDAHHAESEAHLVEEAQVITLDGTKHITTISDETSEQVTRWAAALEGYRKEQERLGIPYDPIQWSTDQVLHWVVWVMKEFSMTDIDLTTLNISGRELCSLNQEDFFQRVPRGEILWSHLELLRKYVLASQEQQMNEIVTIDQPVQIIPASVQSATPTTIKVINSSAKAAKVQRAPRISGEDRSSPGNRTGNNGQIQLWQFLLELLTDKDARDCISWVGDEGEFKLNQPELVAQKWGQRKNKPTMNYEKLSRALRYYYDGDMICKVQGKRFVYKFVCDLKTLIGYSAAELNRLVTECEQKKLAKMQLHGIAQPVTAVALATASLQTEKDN
The conditions noted are these: protein: recombinant; tags: N-terminal GST; dsDNA, one strand shown. The method, boiled down: as §1

In another assay the target is T4, ERG (Homo sapiens, UniProt P11308 1-479).
T4 sequence: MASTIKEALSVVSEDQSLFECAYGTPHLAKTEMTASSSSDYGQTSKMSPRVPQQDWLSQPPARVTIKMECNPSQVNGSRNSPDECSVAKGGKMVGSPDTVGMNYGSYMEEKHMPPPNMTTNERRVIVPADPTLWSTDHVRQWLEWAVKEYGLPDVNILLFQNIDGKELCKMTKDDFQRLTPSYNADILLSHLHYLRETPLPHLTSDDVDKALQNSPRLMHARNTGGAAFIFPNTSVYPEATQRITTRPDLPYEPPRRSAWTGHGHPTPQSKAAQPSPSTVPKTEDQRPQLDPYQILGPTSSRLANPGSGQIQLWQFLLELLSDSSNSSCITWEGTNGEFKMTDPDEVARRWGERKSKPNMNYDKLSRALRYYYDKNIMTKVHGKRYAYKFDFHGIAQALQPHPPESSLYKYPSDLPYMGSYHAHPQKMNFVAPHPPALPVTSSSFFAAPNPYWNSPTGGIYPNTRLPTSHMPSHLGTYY
The note with it: protein: recombinant; tags: N-terminal GST; dsDNA, one strand shown. In outline:
as §1

The target in another assay is ELF1 (Homo sapiens, UniProt P32519 1-619). The conditions noted are these: protein: recombinant; tags: N-terminal GST; dsDNA, one strand shown. The method, boiled down:
as §1

Another assay deals with T5, EHF (Homo sapiens, UniProt Q9NZC4 1-300).
T5 sequence: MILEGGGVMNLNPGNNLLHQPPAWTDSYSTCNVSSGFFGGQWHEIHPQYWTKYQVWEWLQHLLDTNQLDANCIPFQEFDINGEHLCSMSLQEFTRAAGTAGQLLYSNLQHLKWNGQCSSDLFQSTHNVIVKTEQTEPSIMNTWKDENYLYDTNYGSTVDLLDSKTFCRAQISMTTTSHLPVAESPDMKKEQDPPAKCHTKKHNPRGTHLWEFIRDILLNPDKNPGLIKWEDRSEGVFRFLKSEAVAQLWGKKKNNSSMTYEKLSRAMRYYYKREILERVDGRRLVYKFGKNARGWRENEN
The note with it: protein: recombinant; tags: N-terminal GST; dsDNA, one strand shown. In outline:
as §1

A further assay concerns the target SPI1 (Homo sapiens, UniProt P17947 1-270). The note with it: protein: recombinant; tags: N-terminal GST; dsDNA, one strand shown. In outline: as §1
For a further assay, the target named is SPIB (Homo sapiens, UniProt Q01892 1-262). The note with it: protein: recombinant; tags: N-terminal GST; dsDNA, one strand shown. The method, boiled down:
as §1

The target of the next assay is T6, FEV (Homo sapiens, UniProt Q99581 1-238).
T6 sequence: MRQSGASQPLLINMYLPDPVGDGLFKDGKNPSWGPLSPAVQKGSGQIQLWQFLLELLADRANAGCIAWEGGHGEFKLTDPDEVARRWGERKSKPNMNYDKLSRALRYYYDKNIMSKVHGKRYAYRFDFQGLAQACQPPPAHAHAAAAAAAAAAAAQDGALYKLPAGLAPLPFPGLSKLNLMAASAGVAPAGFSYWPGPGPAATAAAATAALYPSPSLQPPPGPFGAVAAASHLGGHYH
The note with it: protein: recombinant; tags: N-terminal GST; dsDNA, one strand shown. The method, boiled down: as §1

Another assay addresses ETV5 (Homo sapiens, UniProt P41161 1-510). The note with it: protein: recombinant; tags: N-terminal GST; dsDNA, one strand shown. The method, boiled down: as §1
A further assay concerns the target HSF1 (Homo sapiens, UniProt Q00613 1-529). The conditions noted are these: protein: recombinant; tags: N-terminal GST; chain copies: 3; dsDNA, one strand shown. The method, boiled down:
as §1

The next assay has as its target T7, SPIC (Homo sapiens, UniProt Q8N5J4 1-248).
T7 sequence: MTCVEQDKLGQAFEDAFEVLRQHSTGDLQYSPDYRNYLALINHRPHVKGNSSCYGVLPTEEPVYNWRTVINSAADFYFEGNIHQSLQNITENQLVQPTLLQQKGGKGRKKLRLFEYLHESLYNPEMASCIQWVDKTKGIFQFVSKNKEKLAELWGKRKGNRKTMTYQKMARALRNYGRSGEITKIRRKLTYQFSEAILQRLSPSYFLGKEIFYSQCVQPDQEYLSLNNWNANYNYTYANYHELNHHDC
The note with it: protein: recombinant; tags: N-terminal GST; dsDNA, one strand shown. In outline:
as §1

A further assay deals with ELF4 (Homo sapiens, UniProt Q99607 1-663). The note with it: protein: recombinant; tags: N-terminal GST; dsDNA, one strand shown. In outline: as §1
ELF4, sequence (Q99607 whole entry): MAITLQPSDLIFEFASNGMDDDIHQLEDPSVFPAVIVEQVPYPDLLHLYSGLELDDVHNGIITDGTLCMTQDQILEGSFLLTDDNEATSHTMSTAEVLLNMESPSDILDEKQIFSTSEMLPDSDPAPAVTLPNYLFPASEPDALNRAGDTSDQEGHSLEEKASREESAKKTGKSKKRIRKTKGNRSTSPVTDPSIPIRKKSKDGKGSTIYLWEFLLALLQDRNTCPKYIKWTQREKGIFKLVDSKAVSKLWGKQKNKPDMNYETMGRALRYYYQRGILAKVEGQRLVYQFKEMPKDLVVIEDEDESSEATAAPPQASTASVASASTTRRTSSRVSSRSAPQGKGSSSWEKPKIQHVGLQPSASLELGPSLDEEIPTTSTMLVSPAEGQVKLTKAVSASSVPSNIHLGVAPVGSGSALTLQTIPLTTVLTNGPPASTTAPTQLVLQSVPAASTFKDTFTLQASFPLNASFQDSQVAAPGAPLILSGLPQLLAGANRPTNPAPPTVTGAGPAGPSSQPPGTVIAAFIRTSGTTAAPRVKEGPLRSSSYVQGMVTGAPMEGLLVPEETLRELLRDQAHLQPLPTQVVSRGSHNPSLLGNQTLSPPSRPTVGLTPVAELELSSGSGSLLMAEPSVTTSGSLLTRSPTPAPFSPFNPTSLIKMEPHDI
A further assay concerns the target T8, ELK4 (Homo sapiens, UniProt P28324-2 1-405).
T8 sequence: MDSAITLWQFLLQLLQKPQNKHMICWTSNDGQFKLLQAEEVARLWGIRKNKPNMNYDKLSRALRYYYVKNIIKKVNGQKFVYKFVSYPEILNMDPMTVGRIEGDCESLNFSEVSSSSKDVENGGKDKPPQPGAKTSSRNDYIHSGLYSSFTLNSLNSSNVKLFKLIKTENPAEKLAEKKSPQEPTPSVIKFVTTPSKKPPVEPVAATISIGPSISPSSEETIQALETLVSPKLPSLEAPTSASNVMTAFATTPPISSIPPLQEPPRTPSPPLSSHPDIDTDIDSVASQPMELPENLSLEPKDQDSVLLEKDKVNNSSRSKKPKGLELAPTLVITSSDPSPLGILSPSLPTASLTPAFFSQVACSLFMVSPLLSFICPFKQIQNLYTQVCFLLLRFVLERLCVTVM
The conditions noted are these: protein: recombinant; tags: N-terminal GST; dsDNA, one strand shown. In outline: as §1

The next assay has as its target T9, ETV2 (Homo sapiens, UniProt O00321 1-342).
T9 sequence: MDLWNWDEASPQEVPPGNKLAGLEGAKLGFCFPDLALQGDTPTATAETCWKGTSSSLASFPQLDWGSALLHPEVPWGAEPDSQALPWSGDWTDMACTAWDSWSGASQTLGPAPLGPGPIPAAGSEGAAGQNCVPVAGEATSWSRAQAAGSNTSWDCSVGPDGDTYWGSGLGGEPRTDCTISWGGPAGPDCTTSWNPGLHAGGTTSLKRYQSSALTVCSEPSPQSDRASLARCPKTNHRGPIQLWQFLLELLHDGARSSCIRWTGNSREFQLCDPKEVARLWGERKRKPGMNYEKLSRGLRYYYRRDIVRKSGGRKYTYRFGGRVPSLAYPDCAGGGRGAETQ
The conditions noted are these: protein: recombinant; tags: N-terminal GST; dsDNA, one strand shown. In outline:
as §1

In the next assay the target is T10, ELF3 (Homo sapiens, UniProt P78545 1-371).
T10 sequence: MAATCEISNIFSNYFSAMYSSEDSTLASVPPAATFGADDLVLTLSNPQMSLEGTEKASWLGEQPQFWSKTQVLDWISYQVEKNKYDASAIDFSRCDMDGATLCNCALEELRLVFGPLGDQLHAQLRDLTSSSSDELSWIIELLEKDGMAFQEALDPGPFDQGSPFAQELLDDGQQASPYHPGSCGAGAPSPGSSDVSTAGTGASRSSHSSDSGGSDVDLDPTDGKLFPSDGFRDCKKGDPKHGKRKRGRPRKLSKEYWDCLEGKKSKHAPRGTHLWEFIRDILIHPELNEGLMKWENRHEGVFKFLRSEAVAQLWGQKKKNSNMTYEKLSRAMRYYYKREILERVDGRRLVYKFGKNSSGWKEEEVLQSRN
The conditions noted are these: protein: recombinant; tags: N-terminal GST; dsDNA, one strand shown. The method, boiled down: as §1

The next assay deals with CRX (Homo sapiens, UniProt O43186 1-299). The conditions noted are these: protein: recombinant; tags: N-terminal GST; dsDNA, one strand shown. In outline:
as §1

In the next assay the target is ETV1 (Homo sapiens, UniProt P50549 1-477). The note with it: protein: recombinant; tags: N-terminal GST; dsDNA, one strand shown. In outline: as §1
ETV1, sequence (P50549 whole entry): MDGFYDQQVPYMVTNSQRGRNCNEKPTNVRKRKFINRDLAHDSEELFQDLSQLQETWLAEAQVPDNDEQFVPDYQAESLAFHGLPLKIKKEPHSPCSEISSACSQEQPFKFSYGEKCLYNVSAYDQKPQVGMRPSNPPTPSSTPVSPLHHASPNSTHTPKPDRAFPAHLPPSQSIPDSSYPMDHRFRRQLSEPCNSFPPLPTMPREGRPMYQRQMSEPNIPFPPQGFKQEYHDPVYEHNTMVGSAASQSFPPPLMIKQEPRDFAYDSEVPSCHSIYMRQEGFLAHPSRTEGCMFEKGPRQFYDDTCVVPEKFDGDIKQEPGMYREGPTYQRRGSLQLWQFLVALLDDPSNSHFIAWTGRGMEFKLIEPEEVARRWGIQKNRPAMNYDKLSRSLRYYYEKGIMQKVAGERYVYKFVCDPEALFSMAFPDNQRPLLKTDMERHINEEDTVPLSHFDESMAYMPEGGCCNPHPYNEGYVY

ELF1, sequence (P32519 whole entry): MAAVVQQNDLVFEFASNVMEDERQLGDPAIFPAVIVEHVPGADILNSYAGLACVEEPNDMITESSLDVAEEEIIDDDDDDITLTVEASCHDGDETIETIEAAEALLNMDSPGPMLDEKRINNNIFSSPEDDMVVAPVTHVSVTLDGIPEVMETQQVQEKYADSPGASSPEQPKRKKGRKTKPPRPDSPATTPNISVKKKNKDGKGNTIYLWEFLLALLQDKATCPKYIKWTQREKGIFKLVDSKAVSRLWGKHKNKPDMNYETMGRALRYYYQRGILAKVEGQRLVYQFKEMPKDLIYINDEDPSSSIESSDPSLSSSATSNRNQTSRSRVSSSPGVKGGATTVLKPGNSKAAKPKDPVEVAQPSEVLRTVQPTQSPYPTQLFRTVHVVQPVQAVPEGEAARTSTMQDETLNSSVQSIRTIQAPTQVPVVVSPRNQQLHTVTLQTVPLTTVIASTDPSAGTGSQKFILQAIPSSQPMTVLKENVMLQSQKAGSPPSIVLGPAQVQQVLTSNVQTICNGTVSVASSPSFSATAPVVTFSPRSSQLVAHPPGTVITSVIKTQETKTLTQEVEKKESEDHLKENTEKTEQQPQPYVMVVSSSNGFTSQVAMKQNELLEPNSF
HSF1, sequence (Q00613 whole entry): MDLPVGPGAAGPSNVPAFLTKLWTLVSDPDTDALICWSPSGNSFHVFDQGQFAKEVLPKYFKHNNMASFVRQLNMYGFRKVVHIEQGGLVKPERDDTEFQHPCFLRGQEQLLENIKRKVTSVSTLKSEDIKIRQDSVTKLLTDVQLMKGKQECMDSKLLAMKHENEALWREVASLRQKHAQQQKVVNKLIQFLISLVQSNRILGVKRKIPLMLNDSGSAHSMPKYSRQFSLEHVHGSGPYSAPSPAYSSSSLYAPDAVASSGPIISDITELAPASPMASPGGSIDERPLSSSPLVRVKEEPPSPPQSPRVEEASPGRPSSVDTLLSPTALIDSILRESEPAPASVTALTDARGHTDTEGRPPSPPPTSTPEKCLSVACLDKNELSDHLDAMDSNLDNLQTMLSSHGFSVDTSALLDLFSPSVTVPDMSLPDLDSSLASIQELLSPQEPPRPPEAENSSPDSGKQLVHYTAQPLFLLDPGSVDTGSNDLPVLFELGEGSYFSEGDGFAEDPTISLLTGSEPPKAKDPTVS
SPIB, sequence (Q01892 whole entry): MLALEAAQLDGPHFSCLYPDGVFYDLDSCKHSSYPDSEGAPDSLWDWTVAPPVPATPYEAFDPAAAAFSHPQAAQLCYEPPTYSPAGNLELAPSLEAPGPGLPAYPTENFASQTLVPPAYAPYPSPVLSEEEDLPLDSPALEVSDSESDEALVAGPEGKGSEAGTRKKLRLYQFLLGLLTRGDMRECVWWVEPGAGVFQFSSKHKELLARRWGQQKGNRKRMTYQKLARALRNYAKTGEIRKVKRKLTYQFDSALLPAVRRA
CRX, sequence (O43186 whole entry): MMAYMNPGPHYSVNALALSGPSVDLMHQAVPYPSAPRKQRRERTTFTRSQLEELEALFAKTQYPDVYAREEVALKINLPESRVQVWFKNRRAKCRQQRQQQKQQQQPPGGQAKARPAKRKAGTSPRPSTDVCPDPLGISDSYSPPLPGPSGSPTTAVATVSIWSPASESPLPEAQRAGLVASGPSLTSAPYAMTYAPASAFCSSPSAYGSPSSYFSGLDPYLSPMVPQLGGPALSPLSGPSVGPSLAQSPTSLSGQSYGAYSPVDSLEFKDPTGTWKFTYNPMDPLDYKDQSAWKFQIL
ETV5, sequence (P41161 whole entry): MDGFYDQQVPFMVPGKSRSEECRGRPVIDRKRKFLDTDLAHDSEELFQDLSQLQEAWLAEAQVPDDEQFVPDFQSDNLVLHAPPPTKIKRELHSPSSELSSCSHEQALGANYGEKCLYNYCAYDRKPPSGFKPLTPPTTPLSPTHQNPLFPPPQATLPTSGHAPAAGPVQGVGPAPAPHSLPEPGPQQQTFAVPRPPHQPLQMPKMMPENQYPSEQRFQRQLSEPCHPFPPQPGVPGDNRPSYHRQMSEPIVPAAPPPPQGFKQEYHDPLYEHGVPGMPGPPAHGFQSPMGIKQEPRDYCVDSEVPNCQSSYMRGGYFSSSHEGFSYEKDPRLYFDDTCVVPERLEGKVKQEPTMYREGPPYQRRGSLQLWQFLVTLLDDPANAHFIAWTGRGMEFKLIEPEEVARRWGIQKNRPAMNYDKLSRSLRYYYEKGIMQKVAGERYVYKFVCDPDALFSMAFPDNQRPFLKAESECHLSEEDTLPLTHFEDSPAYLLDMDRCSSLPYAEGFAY

Consider GTATAA, for which the binding signal with FLI1 was 1.02 fold enrichment (6-mer frequency, TF over GST control); with ELK1, 1.21 fold enrichment (6-mer frequency, TF over GST control); in the assay with GABPA it was 1.06 fold enrichment (6-mer frequency, TF over GST control); with ERG, 1.06 fold enrichment (6-mer frequency, TF over GST control); with ELF1, 1.06 fold enrichment (6-mer frequency, TF over GST control); with EHF it was 1.09 fold enrichment (6-mer frequency, TF over GST control). For the same sequence, the binding signal is 1.12 fold enrichment (6-mer frequency, TF over GST control) in the assay with SPI1; 1.19 fold enrichment (6-mer frequency, TF over GST control) in the assay with SPIB; 1.01 fold enrichment (6-mer frequency, TF over GST control) with FEV; 1.1 fold enrichment (6-mer frequency, TF over GST control) in the assay with ETV5; 1.16 fold enrichment (6-mer frequency, TF over GST control) with HSF1; 1.07 fold enrichment (6-mer frequency, TF over GST control) with SPIC. Further, the binding signal with ELF4 was 1.05 fold enrichment (6-mer frequency, TF over GST control); with ELK4 it was 1.08 fold enrichment (6-mer frequency, TF over GST control); in the assay with ETV2, 1.18 fold enrichment (6-mer frequency, TF over GST control); in the assay with ELF3, 1.14 fold enrichment (6-mer frequency, TF over GST control); in the assay with CRX, 1.41 fold enrichment (6-mer frequency, TF over GST control); in the assay with ETV1 it was 1.14 fold enrichment (6-mer frequency, TF over GST control).
